From PubChem BioAssay (NCI)
This is part of a sample that, as a whole, favours compounds with a hit. Of some 79,000 tested, about 15% had one in any assay. Cut-off read from the data, not from the text of the source: active = growth inhibition above about 70%; inactive = the rest.

How the values were obtained:
[1] = NCI Yeast Anticancer Drug Screen. Data for the rad50 strain (AID 155);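 note: 0% = growth of vehicle-only cultures of the same strain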; conditions: S. cerevisiae rad50 strain growth inhibition; at 50.0 µM; active compounds read high
Summary of the method: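 Inhibition values express reduced yeast growth in compound-treated cultures relative to vehicle-treated controls.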

[2] = NCI Yeast Anticancer Drug Screen. Data for the mec2-1 strain (AID 157); conditions: S. cerevisiae mec2-1 strain, at 50.0 µM, active compounds read high
Summary of the method: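 Each compound was tested on mec2-1 yeast, a strain altered in DNA damage repair or cell cycle control. Growth inhibition is reported relative to vehicle.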

[3] = NCI Yeast Anticancer Drug Screen. Data for the sgs1 mgt1 strain (AID 161);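 note: 0% = growth of cultures given vehicle only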; conditions: S. cerevisiae sgs1 mgt1 strain, at 50.0 µM, active compounds read high
Summary of the method: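 Mutant yeast exposed to compound; growth scored against vehicle-only wells.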

[4] = NCI Yeast Anticancer Drug Screen. Data for the cln2 rad14 strain (AID 165);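 note: 0% = growth equal to vehicle treated cultures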; conditions: S. cerevisiae cln2 rad14 strain, at 50.0 µM, active compounds read high
Summary of the method: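 Test compounds were added to cln2 rad14 yeast cultures; inhibition of growth was then determined by comparison with vehicle treatment.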

[5] = NCI Yeast Anticancer Drug Screen. Data for the bub3 strain (AID 167); conditions: S. cerevisiae bub3 mutant strain, at 50.0 µM, active compounds read high
Summary of the method: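 Steps: expose the mutant yeast strain to compound; grow alongside vehicle-treated cultures; measure growth; express inhibition against the vehicle cultures.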

[6] = NCI Yeast Anticancer Drug Screen. Data for the mlh1 rad18 strain (AID 175); conditions: S. cerevisiae mlh1 rad18 strain growth inhibition; at 50.0 µM; active compounds read high
Summary of the method: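 Inhibition values reflect reduced growth of mutant yeast versus vehicle-treated controls following compound exposure; the mutations affect DNA damage repair.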

Measured: growth inhibition

C=C1C(=O)OC2C1C(OC(=O)/C(C)=C/C)CC1(C)C(=O)CCC(=C)C21 (centres undefined)
inactive: [1] 38.3% | [2] 47% | [3] 52.8% | [4] 44.1% | [5] 52.8% | [6] 63.6%

N#Cc1nnn(-c2ccccc2)n1
inactive: [1] 24.2% | [2] 13.5% | [3] 2.9% | [4] -15.7% | [5] 4% | [6] 22.5%

CC1(C(N)=O)CCC1
inactive: [1] 1.8% | [2] -15.4% | [3] -18.4% | [4] -24.1% | [5] 10.2% | [6] -20.9%

CN(C)CCCOC(=O)C(O)(Cc1ccccc1)C1CC1 (centres undefined)
inactive: [1] 10.7% | [2] 15.4% | [3] 6.25% | [4] 5.35% | [5] 28.6% | [6] 15.1%

CCOC(=O)Nc1nc2ccccc2n1CN1CCCCC1
inactive: [1] 18.5% | [2] 11.1% | [3] 23.4% | [4] 16.4% | [5] 0.2% | [6] 27.2%

CC(=O)Nc1cc(Cl)c(Oc2ccccc2)cc1[N+](=O)[O-]
inactive: [1] 19.2% | [2] 27.9% | [3] 27.7% | [4] 33% | [5] 52% | [6] 14.6%

CCOC(=O)C(NC(=O)c1cccc(Cl)c1)(N1CCN(c2cc3c(cc2F)c(=O)c(C(=O)O)cn3CC)CC1)C(F)(F)F (centres undefined)
inactive: [1] -7.7% | [2] -39.5% | [3] -18.3% | [4] 4.45% | [5] -16.8% | [6] -23.6%

CC1=C(C(=O)CC(=O)C(=O)Nc2ccc(Cl)cc2Cl)Sc2ccccc2N1
inactive: [1] -5.65% | [2] -11.2% | [3] -20.1% | [4] -6.1% | [5] 2.55% | [6] 3.45%

O=c1cc[nH]c(=S)[nH]1.[Pt]
inactive: [1] 12.1% | [2] 19.3% | [3] 5.55% | [4] -19.4% | [5] 0.7% | [6] 28.6%

CCNc1ncnc2c1cnn2C
inactive: [1] 0.45% | [2] -1.45% | [3] 2.45% | [4] -36% | [5] -2.8% | [6] -8.4%

CCc1ccc(NC(=S)NC(=O)c2ccccc2OC)cc1
inactive: [1] 10.6% | [2] 7.05% | [3] 9.3% | [4] 21.1% | [5] 20.4% | [6] 3.95%

C[Si](C)(C)c1ccc(C(=O)O)cc1
inactive: [1] 7.3% | [2] 12.6% | [3] -3.35% | [4] 3.2% | [5] -18.3% | [6] 10.2%

O=C(O)C=C(CBr)CBr
inactive: [1] 11.5% | [2] -3% | [3] -1.25% | [4] -24.1% | [5] 14.1% | [6] 9.05%

CC(=O)Nc1ccc(S(=O)(=O)NN)cc1
inactive: [1] -15.7% | [2] -12.1% | [3] -4.75% | [4] 10.2% | [5] 5.25% | [6] 9.1%

Cn1c2ccccc2c2c3c(ccc21)C(=O)c1ccccc1C3=O
inactive: [1] 6.85% | [2] -3.9% | [3] 7.15% | [4] -62.6% | [5] 8.2% | [6] -2.5%

CSc1cccc(NC(=S)NN/C(=N/S(=O)(=O)c2ccccc2)N2CCCC2)c1
inactive: [1] 6.3% | [2] -17.6% | [3] -1.35% | [4] 2.3% | [5] -2.9% | [6] -1.2%

O=c1ccc2c([nH]1)CCCC2
inactive: [1] -8.25% | [2] -8.25% | [3] -30.9% | [4] 1.35% | [5] -9.15% | [6] 0.55%

C=CCCCCCCCCCCCC
inactive: [1] -20.1% | [2] 0% | [3] -20.8% | [4] 0.8% | [5] -21.2% | [6] -0.4%

O=C(Nc1cc([N+](=O)[O-])ccc1F)Oc1ccc(OCc2ccccc2)cc1
inactive: [1] 11.9% | [2] -1.5% | [3] 9.9% | [4] -47.2% | [5] -2.55% | [6] 18.2%

CCC(C)NC(=O)/C=C/c1ccccc1 (centres undefined)
inactive: [1] 31.9% | [2] 17.1% | [3] 14.4% | [4] 12.4% | [5] -1.1% | [6] 6.65%

CCOC(=O)c1oc2c(OC)ccc3c2c1CCC3
inactive: [1] 7.7% | [2] 4% | [3] 1.8% | [4] -9.4% | [5] -6.25% | [6] 30.8%

CN(Cc1cccc(Cl)c1)C(=O)Nc1ccccc1Cl
inactive: [1] -1.25% | [2] 48.8% | [3] 47.5% | [4] -21% | [5] 34.6% | [6] 53.4%

C(=C\C(SCc1ccccc1)SCc1ccccc1)/c1ccccc1
inactive: [1] -43% | [2] -60% | [3] -27.8% | [4] 3.55% | [5] -7.2% | [6] -35.6%

Cc1cc(C)n(/N=C/c2ccccc2)c(=O)c1C#N
inactive: [1] 7.3% | [2] -10.3% | [3] 0.55% | [4] -0.55% | [5] 35.6% | [6] -0.05%

CCN(CC)CCNc1cc(C)nc(/N=C(\N)Nc2ccc(Cl)cc2)n1
inactive: [1] 23.9% | [2] 1.05% | [3] 18.1% | [4] -14.8% | [5] 11.6% | [6] 30.8%

O=C1CC2C(O)OC(O)C(C1)N2C(=O)OCC(Cl)(Cl)Cl (centres undefined)
inactive: [1] 10.8% | [2] -15.9% | [3] -8.55% | [4] 12.6% | [5] -17.4% | [6] -6.6%

CC(=O)OCC1OC(n2cnc([N+](=O)[O-])c2Br)C(OC(C)=O)C1OC(C)=O (centres undefined)
inactive: [1] 15.1% | [2] 15.4% | [3] 18.8% | [4] 25.5% | [5] 6.05% | [6] 21.8%

Brc1ccccc1C(Nc1nncs1)Nc1nncs1
inactive: [1] 6.6% | [2] -4.35% | [3] -10.7% | [4] -3.1% | [5] -0.25% | [6] 8.35%

CCCCCCC(/C=N\N=C\c1ccco1)=C\c1ccccc1
inactive: [1] -2.7% | [2] 6.15% | [3] 1.25% | [4] 2.75% | [5] 16.9% | [6] -7.8%

CCOC(=O)Nc1cccc(F)c1
inactive: [1] -10.9% | [2] 14.7% | [3] 22.9% | [4] -44.6% | [5] -21.1% | [6] -0.5%

CC1SC2(C(=O)N(CN3CCCCC3)c3ccccc32)N(c2ccccc2)C1=O (centres undefined)
inactive: [1] 15.4% | [2] -0.45% | [3] -30.9% | [4] -0.8% | [5] 3.9% | [6] -0.1%

CCN(CC)C(=O)CCC(=O)O
inactive: [1] 0.4% | [2] -13.3% | [3] -14.7% | [4] 3.3% | [5] 0.55% | [6] 24.7%

NC(=S)NN/C=C(\C=Nc1ccccc1)[N+](=O)[O-]
inactive: [1] 8.15% | [2] -3.3% | [3] 4.15% | [4] 0.4% | [5] 0.15% | [6] 1%

ON=C1c2cc(Cl)ccc2-c2ccc(Cl)cc21
inactive: [1] 5.25% | [2] 4.05% | [3] 18.1% | [4] -40.8% | [5] 5.45% | [6] 16.6%

CCCOc1nc(N)c2cnn(C3CCCCO3)c2n1 (centres undefined)
inactive: [1] -14.9% | [2] -25.5% | [3] 8.05% | [4] 16.1% | [5] 14.2% | [6] -9.25%

Cn1c2ccccc2c2nnc(N/N=C/c3cccs3)nc21
inactive: [1] -15.6% | [2] -9.2% | [3] -9.6% | [4] -32.2% | [5] -10.6% | [6] 10.7%

CCOc1ccc(/C=C(\NC(=O)c2ccccc2)C(=O)Nc2ccccc2)cc1OC
inactive: [1] 4.8% | [2] -12.6% | [3] -4.45% | [4] -25.6% | [5] -0.15% | [6] 2.1%

CCCCCCCCCC(=O)N/N=C\c1cccc2ccccc12
inactive: [1] 0.15% | [2] 17.9% | [3] 1.2% | [4] -14.1% | [5] 24.6% | [6] 16.9%

C=C(C)c1ccc(B2Nc3ccccc3N2)cc1
inactive: [1] 53.6% | [2] 30.2% | [3] 45.6% | [4] 18.8% | [5] 40.8% | [6] 58.5%
